High-throughput results as filed in PubChem.
NTR1 ag: NTR1 (human) agonism; AID 493036; NTR1-U2OS beta-arrestin-GFP spot imaging, agonist mode; hit rate 0.17% among 330,000; P30989; activation, % at 20 µM;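 active = activation at or above 40% of the spot to cytoplasm intensity ratio, with at least 20 cells analyzed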;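 also: 0% = DMSO without peptide and 100% = 100 nM NTR1 peptide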
Target sequence (P30989 whole entry, looked up): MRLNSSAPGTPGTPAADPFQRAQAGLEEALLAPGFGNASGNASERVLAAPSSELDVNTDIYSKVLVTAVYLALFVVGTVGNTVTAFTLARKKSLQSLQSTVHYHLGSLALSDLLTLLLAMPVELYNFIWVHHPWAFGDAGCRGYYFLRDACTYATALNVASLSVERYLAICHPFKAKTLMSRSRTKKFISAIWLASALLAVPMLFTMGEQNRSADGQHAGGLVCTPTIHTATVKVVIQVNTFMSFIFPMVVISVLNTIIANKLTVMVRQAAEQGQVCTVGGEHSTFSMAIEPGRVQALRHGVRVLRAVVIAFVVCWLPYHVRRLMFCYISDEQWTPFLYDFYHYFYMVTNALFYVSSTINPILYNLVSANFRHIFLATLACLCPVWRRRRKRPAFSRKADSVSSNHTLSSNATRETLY
AI-2 QS modul: modulates the Vibrio harveyi AI-2 quorum sensing system; activity change, % at 7.5 µM; hit rate 0.4% among 300,000; Vibrio harveyi JMH597 AI-2 luminescence/OD600 ratio, 9 h; hits give low values; strain lacks LuxN and CqsS sensors; 0 = neutral-control median; in the data active = activity change below about -75%, passing the limit was not always enough;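 also: luminescence divided by OD600 gain over 9 h not by final OD600 alone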
Mot1-301 SUMO: blocks SUMOylation pathway, rescuing yeast Mot1-301 growth; S. cerevisiae Mot1-301 growth rescue, ATP luminescence, 38.5C; percent above DMSO median, 100 means doubled; growth rescue, % at 18.8 µM; hit rate 1% among 320,000;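 active = every valid replicate shows activation above 250% relative to neutral control wells; inactive = the rest, any valid replicate at or below 250%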;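 also: OY570 slx delta 5 strain wells were the positive control but not used for scaling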
AHR act: activators of human aryl hydrocarbon receptor | P35869 | hit rate 2.5% among 320,000 | AHR-responsive luciferase reporter cells, luminescence | AID 2796 | activation, % at 5 µM; in the data active = activation above about 47%;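 also: 0% = vehicle wells and 100% = reference agonist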
Cardio protect: modulators protecting cardiomyocytes from myocardial damage; AID 588492; H9c2 cardiomyocytes, H2O2 injury protection, ATPLite, 2 h; protection from H2O2 cell death, % at 20 µM; hit rate 0.63% among 360,000;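 active = compounds giving at least 50% protection of heart cells from peroxide-induced death in the single-dose screen, raw or plate-pattern-corrected value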;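 also: 0% = DMSO wells with peroxide and 100% = DMSO wells without peroxide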
GRIN3A LBD mod: modulates the human NR3A ligand-binding domain; NR3A LBD differential scanning fluorimetry, Tm shift; 0% = protein alone, 100% = glycine-bound protein; Tm shift relative to glycine control, % at 25 µM; hit rate 2.5% among 340,000; AID 1259313;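 active = melting temperature shift of at least 10% of the positive control shift, at one fixed dose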
Active calls of the source: *; nt = no result shown. A selection: hits, their analogues and other compounds. The true share with any hit is near 6.2%.

SMILES	NTR1 ag	AI-2 QS modul	Mot1-301 SUMO	AHR act	Cardio protect	GRIN3A LBD mod
O=[N+]([O-])c1cc(/C=N/NC(=S)Nc2ccccc2Cl)ccc1Cl	21	14	nt	16	-11	18*
CCSc1ccc(/C(N)=N/OC(=O)c2cccs2)cn1	2	26	322	14	-13	-9
NC(=O)c1ccccc1OCC(=O)NC12CC3CC(CC(C3)C1)C2	1	8	17	4	56*	-1
Oc1ccccc1Nc1nc(NCc2ccco2)c2ccccc2n1	19	-10	-4	-4	-19	24*
Cc1cccc(OCC(=O)Nc2c3c(nn2C(C)(C)C)CS(=O)(=O)C3)c1	1	22	9	3	-1	-1
Cc1ccccc1C(=O)c1cccn1CC(=O)N1CCCCC1	0	4	-9	0	2	1
O=C(NCC1CCCO1)c1cccc2ccccc12 (stereo not drawn)	2	33	-19	1	-6	-2
Cc1ccc(OCCN(C)C(=O)C2CCC(=O)N(CCCN3CCOCC3)C2)cc1 (stereo not drawn)	-1	16	-7	4	1	-1
CCCCOC(=O)c1ccc(NC(=O)CSC2=Nc3ccccc3C3CC=NN23)cc1 (stereo not drawn)	7	29	4	14	-5	10
CNc1nc2ccccc2n1/N=C/c1cccc(OC)c1OC	7	14	-1	-7	4	32*
CC1C/C(=N/Nc2nc3ccccc3[nH]2)CC(C)(C)C1 (stereo not drawn)	5	14	3	89*	-8	-4
COCCN(CCOC)S(=O)(=O)c1ccc(C(=O)Nc2nc(-c3ccccc3)c(C(=O)c3ccccc3)s2)cc1	2	13	-13	-3	-1	2
CC(=O)Nc1ccc(NC(=O)c2cc(-n3cnnc3)ccc2Cl)cc1	0	11	9	-1	0	-1
CNC(=S)N(CCc1c(C)[nH]c2ccc(C)cc12)Cc1ccco1	-1	6	-3	55*	-1	-7
O=C(CSc1nc(=O)[nH]c2c1CCCC2)Nc1cc(C(F)(F)F)cc(C(F)(F)F)c1	15	7	-4	0	-12	10*
O=C(Nc1cccc(F)c1)C1CCCN(c2cnccn2)C1 (stereo not drawn)	1	20	nt	52*	3	2
Cc1ccc(S(=O)(=O)NCCC(=O)Nc2ccc(Cl)c(Cl)c2)cc1	3	-2	10	7	-19	10*
COc1ccc(C(C(=O)NC2CCCC2)N(Cc2ccccc2)C(=O)CNC(=O)c2ccco2)cc1 (stereo not drawn)	3	4	-10	2	4	1
O=C(Cc1ccc(F)cc1)Nc1nc(-c2ccc(F)c(F)c2)cs1	5	-20	2	nt	1	-1
Nc1nccc(-c2cccs2)n1	2	17	94	1	4	1
Clc1ccc2nc(CSc3nnc(-c4c[nH]c5ccccc45)o3)cn2c1	nt	nt	nt	nt	-6	-7
Cc1ccc(C(=O)OCC(=O)NCc2ccc(Cl)cc2)s1	nt	nt	nt	nt	-12	nt
COc1cc2c(cc1NC(=O)C(C)Sc1ccc(NC(C)=O)cc1)oc1ccccc12 (stereo not drawn)	5	11	7	31	-8	16*
Cc1ccc2ccc(C3C(=O)c4ccccc4C3=O)nc2c1	0	3	168	58*	-9	-3
O=c1cnn(-c2ccccc2)c(-c2ccccc2)c1	2	-1	-4	50*	-2	2
SMILES	NTR1 ag	AI-2 QS modul	Mot1-301 SUMO	AHR act	Cardio protect	GRIN3A LBD mod
CCOCCn1ccc2c(OCC(=O)NCc3ccccc3)cccc2c1=O	1	13	0	0	0	2
O=C(CCCN1C(=O)C2CC=CCC2C1=O)Nc1cccc(F)c1 (stereo not drawn)	-1	32	5	1	0	11*
N#CC(C(=O)Nc1cccc(Cl)c1)=C1Nc2ccccc2N1	0	10	11	5	-8	10*
Cc1ccccc1NC1(C#N)C(=O)Nc2ccccc21 (stereo not drawn)	-2	21	348*	8	-4	1
Cc1ccc(-c2nc3c4ccccc4ccn3c2CN2CCCCC2)cc1	20	-1	8	31	-13	-1
CCN(CC)CCN(C(=O)/C=C/c1cccs1)c1nc2ccc(Cl)cc2s1	7	12	32	4	-4	-5
NC(=O)c1ccsc1NC(=O)COC(=O)c1ccc(Cl)c(N)c1	8	-2	-3	4	32	23*
O=C(COC(=O)/C=C/c1ccc(F)cc1)NC1CCCCCC1	1	nt	-5	1	3	-4
O=C(NC(CC(=O)N1CCCC(C(F)(F)F)C1)c1ccccc1)c1ccccc1Cl (stereo not drawn)	-1	38	-28	-2	-2	1
CC12CC3CC(C)(C1)CC(C(=O)N1CCN(C(=O)c4ccco4)CC1)(C3)C2	3	22	-9	-3	9	0
CC(=O)c1sc(NC(=O)C(C)C)nc1C	2	6	nt	-1	11	2
COc1ccc(-c2cc3c(=O)n(CC(=O)N4CCN(C)CC4)ncn3n2)cc1	-1	17	-5	73*	-34	-1
CC(=O)N1CCc2cc(S(=O)(=O)C(C)CC(=O)NCc3ccco3)ccc21 (stereo not drawn)	nt	nt	nt	nt	-1	nt
Cc1sc2ncnc(N3CCC(C(=O)Nc4ccc(OC(F)F)c(Cl)c4)CC3)c2c1C	29	nt	-3	1	-5	10*
O=C(N/N=C/c1sc(N2CCOCC2)nc1-c1ccccc1)c1ccccc1O	7	30	12	6	16	0
Cc1ccc(NC(=O)CC2Nc3ccccc3NC2=O)cc1Cl (stereo not drawn)	nt	nt	nt	nt	-6	10*
COc1ccc(C(=O)Nc2cc(OC)cc(OC)c2)cc1	-1	10	17	57*	-26	1
COc1ccccc1/C=N/NC(=O)c1ccc(NC(=O)c2ccccc2Br)cc1	-2	27	11	-1	-6	-25
Cc1cc(C)nc(SCC(=O)N(C)CC(=O)Nc2c(Cl)cccc2Cl)n1	-2	21	-1	2	12	1
COc1ccc(NC(=O)c2ccc3c(c2)OCCO3)cc1OC	0	26	31	16	-4	0
COCCNc1ncnc2c1[nH]c1ccccc12	0	5	-14	74*	-4	1
O=C(Nc1cccc(S(=O)(=O)N2CCCCC2)c1)C1CCCC1	1	nt	15	2	-2	22*
CCCCCCCCCCC[N+](C)(C)CC/C=C1/c2ccccc2Sc2ccc(Cl)cc21	19	-145*	29	0	-20	-411
CCN(CC(=O)Nc1c(F)cccc1F)C(=O)c1cc2ccccc2oc1=O	0	14	-2	1	2	-1
COc1ccc2c(c1)cc(C(=O)N[C@H](C(=O)N1CCC(C(=O)O)CC1)C(C)C)n2C	0	-6	12	5	-3	0
COc1cccc(CN2CC(C(=O)NCCc3ccc(C)o3)CCC2=O)c1 (stereo not drawn)	0	6	8	nt	7	-5
